Results on twelve compounds are retold here after PubChem BioAssay.

Assay [1] in a line: resazurin metabolic signal in HepG2 cells – cell-based, resazurin fluorescence, 24 h, PK04 Diversity Set, profiling panel (AID 1172). Also: test concentration not given here. The following applies: HepG2 viability, higher = more signal. Background: Resazurin is reduced to fluorescent resorufin, in cell work by metabolically active cells.
Assay [2] in a line: budding yeast growth changes without added modifier – OD600, strain BY4716, 24 h, basal condition, primary screen (AID 1173). As to conditions: S. cerevisiae BY4716 growth, OD600, 24 h; higher = more signal, called active from +8 up or from −8 down.
The nature of assay [3]: viability profiling in MM1S myeloma cells – cell-based, resazurin fluorescence, basal, 24 h, PK04 Diversity Set, profiling panel (AID 1174).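 Also: MM1S multiple myeloma cell line; test concentration not given here.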 The following applies: higher = more signal, called active from +8 up or from −8 down.
In assay [4] the target is Dihydroorotate dehydrogenase (quinone), mitochondrial (Plasmodium falciparum (isolate 3D7)) (UniProt Q08210). Put plainly: inhibition of P. falciparum DHODH – biochemical, C-terminal His tag, absorbance 600 nm, primary screen (AID 1175).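 Also: recombinant parasite enzyme with a five histidine tag at its C terminus; test concentration not given here.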 As to conditions: PfDHODH enzyme, DCIP absorbance 600 nm; higher = more signal, called active from +8 up or from −8 down.
Dihydroorotate dehydrogenase (quinone), mitochondrial (Plasmodium falciparum (isolate 3D7)), sequence (Q08210 whole entry, looked up): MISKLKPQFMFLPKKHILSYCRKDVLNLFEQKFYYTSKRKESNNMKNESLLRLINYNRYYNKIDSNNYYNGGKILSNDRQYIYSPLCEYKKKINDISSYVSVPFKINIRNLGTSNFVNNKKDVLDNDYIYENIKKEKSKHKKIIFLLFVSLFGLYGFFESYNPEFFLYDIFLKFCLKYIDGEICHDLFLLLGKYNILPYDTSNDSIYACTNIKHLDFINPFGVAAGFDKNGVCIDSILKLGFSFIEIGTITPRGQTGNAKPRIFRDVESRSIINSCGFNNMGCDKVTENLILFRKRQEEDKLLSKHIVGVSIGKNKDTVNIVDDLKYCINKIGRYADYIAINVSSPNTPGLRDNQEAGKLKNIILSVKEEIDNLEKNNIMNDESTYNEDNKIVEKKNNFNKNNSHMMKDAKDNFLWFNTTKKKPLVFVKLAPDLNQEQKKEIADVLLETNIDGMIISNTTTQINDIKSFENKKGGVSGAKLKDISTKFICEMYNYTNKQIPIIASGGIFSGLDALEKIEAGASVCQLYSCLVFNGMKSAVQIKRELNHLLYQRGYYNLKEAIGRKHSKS
The nature of assay [5]: inhibition of PAO1 biofilm formation – strain PAO1, LB-PBS medium, absorbance 600 nm, primary screen (AID 1176). Also: test concentration not given here. As to conditions: P. aeruginosa PAO1 growth/biofilm, A600, 12 h; higher = more signal.
Assay [6] can be described thus: growth modulation of vineyard yeast isolate – strain RM11-1a, OD600, basal, 24 h, primary screen (AID 1177).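 Also: cultures grown under basal conditions with no added stressor; test concentration not given here.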 The following applies: S. cerevisiae RM11-1a growth, OD600, 24 h; higher = more signal, called active from +8 up or from −8 down.
Assay [7] is described as follows: growth of efflux-deficient E. coli DRC39 – strain DRC39, OD650, 24 h, E. coli filamentation inducers, primary screen (AID 1178).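 Also: growth measured as culture turbidity by optical density at 650 nm; test concentration not given here.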 As to conditions: E. coli DRC39 acrAB, higher = more signal, called active from +8 up or from −8 down.
Assay [8] can be described thus: growth of efflux-deficient E. coli DRC39 – strain DRC39, OD650, 48 h, E. coli filamentation inducers, primary screen (AID 1179).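 Also: screen aims at cell division blockers that make cells filament.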 The following applies: E. coli DRC39 delta-acrAB growth, higher = more signal, called active from +8 up or from −8 down.
A short description of assay [9]: viability profiling in RPMI8226 myeloma cells – cell-based, resazurin fluorescence, basal, 24 h, PK04 Diversity Set, profiling panel (AID 1180).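 Also: RPMI8826 multiple myeloma cell line at 5000 cells per well; test concentration not given here.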 As to conditions: higher = more signal.
Assay [10] addresses E3 ubiquitin-protein ligase XIAP (Homo sapiens) (UniProt P98170). Put plainly: small molecules binding XIAP protein – biophysical, small-molecule microarray, fluorescence 635 nm, primary screen (AID 1181).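 Also: score merges 667 nm emission and signal to noise over triplicate slides.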 As to conditions: higher = more signal.

The source made the active and inactive calls. Unless noted, no rule for the calls is given here.

E3 ubiquitin-protein ligase XIAP (Homo sapiens), sequence (P98170 whole entry, looked up): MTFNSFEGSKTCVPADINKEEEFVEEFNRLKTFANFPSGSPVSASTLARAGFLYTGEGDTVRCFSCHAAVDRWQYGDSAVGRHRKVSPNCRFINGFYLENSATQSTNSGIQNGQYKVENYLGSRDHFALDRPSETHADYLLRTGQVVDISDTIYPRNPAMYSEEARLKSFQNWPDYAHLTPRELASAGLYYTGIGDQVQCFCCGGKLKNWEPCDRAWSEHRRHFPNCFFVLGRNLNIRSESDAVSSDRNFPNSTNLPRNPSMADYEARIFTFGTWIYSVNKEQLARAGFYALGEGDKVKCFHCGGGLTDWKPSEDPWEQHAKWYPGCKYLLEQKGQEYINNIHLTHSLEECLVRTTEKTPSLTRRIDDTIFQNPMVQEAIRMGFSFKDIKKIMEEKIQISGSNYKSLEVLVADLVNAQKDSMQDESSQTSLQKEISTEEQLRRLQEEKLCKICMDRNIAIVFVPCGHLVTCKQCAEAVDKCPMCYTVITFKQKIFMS

`N[C@@H](Cc1ccccc1)Cn1cc(C2(O)CCCCC2)nn1`: the z-score was -0.384 in [1]; -0.125 (inactive) in assay [2]; -0.156 (inactive) in assay [3]; 0.0672 (inactive) in assay [5]; -0.507 (inactive) in assay [6]; -0.0019 (inactive) in assay [7]. The z-score was -0.607 (inactive) in assay [8] and -0.785 in assay [9]. The composite z-score in [4] was -0.0324 (inactive); in assay [10], -0.0767.
Turning to `CCCCC(=C=CC[C@H](O)c1ccc(OCCO)cc1)C[C@H](O)c1ccccn1`, the z-score in [1] was 0.325; in assay [2], -0.265 (inactive); in assay [3] it was 0.747 (inactive); in [5], -0.247 (inactive); in assay [6], 0.387 (inactive); in [7], 1.45 (inactive). For the same compound, the z-score was 0.949 (inactive) in [8] and 1.76 in assay [9]. In addition, the composite z-score was -2.06 (inactive) in assay [4] and -0.142 in [10].
Turning to `COC(=O)[C@]1(CO)N=C(c2ccc(OCCCO)cc2)O[C@@H]1c1ccccc1CN=[N+]=[N-]`, the z-score in assay [1] was -0.318; in assay [2] it was 0.443 (inactive); in assay [3] it was -0.529 (inactive); in [5], -0.677 (inactive); in assay [6], -0.299 (inactive); in assay [7], -0.246 (inactive). The z-score in assay [8] is 0.321 (inactive); in assay [9], -0.15. The composite z-score was 0.415 (inactive) in assay [4] and -0.21 in [10].
For `CCCCN1CC=CC23O[C@@H]4C=CCOC(=O)[C@@H]4[C@H]2C(=O)N(C(CO)C(C)C)[C@@H]3C1=O` (stereo not given in full), the z-score in assay [1] was -0.469; in assay [2], 0.303 (inactive); in assay [3], -0.908 (inactive); in assay [5], 0.0405 (inactive); in assay [6], 0.707 (inactive); in assay [7], -0.781 (inactive). Further, the z-score was -0.825 (inactive) in assay [8] and -0.844 in assay [9]. Besides, the composite z-score in assay [4] is -0.221 (inactive); in [10] it was -0.22.
As for `NCCCC[C@@H]1NC(=O)[C@H]2C[C@@H](C(=O)NCc3ccc(F)cc3)[C@@H](c3cccc(OCCO)c3)N2C1=O`, the z-score was -1.49 in assay [1]; -0.956 (inactive) in [2]; 0.646 (inactive) in assay [3]; 0.379 (inactive) in [5]; 1.57 (inactive) in [6]; 0.71 (inactive) in [7]. In addition, the z-score in [8] is 0.896 (inactive); in [9] it was 1.04. Also, the composite z-score in assay [4] was 0.22 (inactive); in assay [10], -0.271.
Turning to `CCCCC(=C=CC[C@@H](O)c1cccc(OCCO)c1)CCO`, the z-score was 0.695 in [1]; -1.26 (inactive) in assay [2]; -0.0452 (inactive) in [3]; 0.424 (inactive) in assay [5]; 0.549 (inactive) in assay [6]; 1.14 (inactive) in [7]. Besides, the results for the z-score in assay [8] and in [9] were 0.839 (inactive) and 1.37, respectively. The composite z-score in assay [4] was -0.376 (inactive); in assay [10], -0.0853.
With `C=CCC(OC(C)=O)[C@@H]1[C@@H](N(Cc2cccc3ccccc23)C(=O)c2cccc3ccccc23)c2cc(OCCCO)ccc2N1C(=O)Cc1ccc2ccccc2c1` (stereo not given in full), the z-score in assay [1] was 0.414; in assay [2], -0.599 (inactive); in assay [3], -0.41 (inactive); in assay [5], -0.723 (inactive); in assay [6] it was -0.0264 (inactive); in [7] it was 0.632 (inactive). Further, the z-score in assay [8] was 0.334 (inactive); in [9], -0.0924. Further, the composite z-score in assay [4] is -0.373 (inactive); in [10] it was 0.452.
For `C=C(COC)C(=O)CC[C@@H](OC(=O)c1cccnc1)c1cccc(OCCO)c1`, the z-score in [1] was 0.312; in assay [2] it was 0.798 (inactive); in assay [3] it was -0.857 (inactive); in [5] it was 0.543 (inactive); in assay [6], 0.544 (inactive); in assay [7], 1.16 (inactive). For the same compound, the z-score in assay [8] is 0.927 (inactive); in assay [9], -2.55. In addition, the composite z-score in [4] is -0.289 (inactive); in [10], -0.162.
With `CC(C)C(=C=CC[C@@H](O)c1ccc(OCCO)cc1)CCO`, the z-score was 1 in assay [1]; -3.28 (inactive) in assay [2]; 1.21 (inactive) in [3]; 0.13 (inactive) in [5]; -1.17 (inactive) in assay [6]; 1.61 (inactive) in assay [7]. For the same compound, the z-score in [8] is 1.52 (inactive); in [9], 1.52. The values for the composite z-score in assay [4] and in assay [10] were -2.88 (inactive) and -0.0645, respectively.
Take `C=CCOC(=O)[C@H]1[C@@H]2C(=O)O[C@@H](c3ccccc3)[C@@H](c3ccccc3)N2[C@@H](c2ccc(OCCOC(=O)[C@H]3C[C@H]4C(=O)NCC(=O)N4[C@H]3c3ccc(O)cc3)cc2)[C@]12C(=O)Nc1ccc(I)cc12`: the z-score in assay [1] is 0.0134; in assay [2] it was 1.27 (inactive); in [3], 0.478 (inactive); in assay [5], 2.83 (inactive); in [6] it was 1.7 (inactive); in assay [7] it was 0.157 (inactive). The z-score is 0.987 (inactive) in [8] and 0.642 in [9]. Besides, the composite z-score in assay [4] was 0.383 (inactive); in assay [10], -0.0351.
With `CC(C)CNC(=O)[C@@H]1c2ccccc2C(=O)N(CC23CC4CC(CC(C4)C2)C3)[C@H]1c1ccc(CO)cc1`, the z-score was 0.82 in [1]; -1.17 (inactive) in assay [2]; 1.93 (inactive) in [3]; -0.397 (inactive) in [5]; -0.0966 (inactive) in assay [6]; 0.256 (inactive) in [7]. Further, the z-score is 0.339 (inactive) in assay [8] and 0.281 in [9]. Besides, the composite z-score in assay [4] is -0.42 (inactive); in [10] it was -0.13.
As to `CCOC(=O)C[C@H]1[C@H](OC(=O)c2ccc(-c3ccccc3)cc2)[C@@H](NC(=O)c2ccc3ccccc3c2)c2cc(OCCCO)ccc2N1C(=O)c1ccccc1`, the z-score is -0.491 in assay [1]; 1.31 (inactive) in assay [2]; -0.483 (inactive) in assay [3]; 0.055 (inactive) in [5]; 1.13 (inactive) in [6]; -0.0319 (inactive) in assay [7]. Further, the z-score in assay [8] is -0.0532 (inactive); in assay [9], -0.221. For the same compound, the composite z-score was 0.622 (inactive) in assay [4] and 0.0454 in [10].
